In PubChem BioAssay AID743060 (The Scripps Research Institute Molecular Screening Center, 2013):

test: T. brucei methionyl-tRNA synthetase enzyme inhibition – biochemical, radioactivity, round 1, late-stage follow-up (AID 743060); details: purified enzyme, radiolabel aminoacylation, scintillation, 2 h; at 10 µM; stronger effect = higher value

SMILES | inhibition
Cc1cccc2[nH]c(C3CCCN(C(=O)c4cccc5cccnc45)C3)nc12 (stereo not given) | -4.34%
O=C(Cn1cnc2ccccc21)Nc1cccc([N+](=O)[O-])c1 | 91.9%
CCN(C(=O)Cn1cc(C(=O)C(=O)N2CCOCC2)c2ccccc21)c1ccccc1 | -23.7%
Cc1ccc(CNC(=O)CSc2nnc3c(n2)[nH]c2ccc(C)cc23)cc1 | 71.3%
O=C(CCC(=O)Nc1cccc([N+](=O)[O-])c1)NN=Cc1cccs1 | 74.3%
O=C(NCc1nc2ccccc2[nH]1)C1=C[C@H](c2ccc(Br)cc2)C[C@H](OCCCCO)O1 | 94.3%
O=C(NCc1nc2ccccc2[nH]1)C1=C[C@@H](C2CC2)C[C@@H](OCc2ccc(CO)cc2)O1 | 93.6%
O=C(NCCc1nc2ccccc2[nH]1)c1ccc(Cl)cc1 | 74.2%
O=C(NCCc1nc2ccccc2[nH]1)c1ccc(Cl)cc1Cl | 94.9%
O=C(NCc1nc2ccccc2[nH]1)C1=C[C@@H](c2csc3ccccc23)C[C@@H](OCCCCO)O1 | 89.2%
CC(C)c1nc2ccc(C(=O)N(C)CCc3nc4ccc(F)cc4[nH]3)cc2o1 | -7.17%
Cc1cccc(C(=O)NCCc2nc3ccccc3n2CCOc2ccccc2)c1 | 0.31%
O=C(NCc1nc2ccccc2[nH]1)C1=C[C@@H](c2ccc3c(c2)OCO3)C[C@@H](OCCCCO)O1 | 93.7%
O=C1CC(NCCc2ccccc2)C(=O)N1c1ccc(Br)cc1 (stereo not given) | -9%
CCN(CC)C(=O)C(=O)c1cn(CC(=O)Nc2cccc(OC)c2)c2ccccc12 | 86.4%
COc1ccc(CCN(C(=O)c2cccc(F)c2)C2CC(=O)N(c3ccc(Br)cc3)C2=O)cc1 (stereo not given) | -7.62%
COc1ccccc1-n1c(SCC(=O)Nc2ccc(Cl)cc2)nc(O)c(Cc2ccccc2)c1=O | 67%
CCO[C@@H]1OC(C(=O)NCc2nc3ccccc3[nH]2)=C[C@H](c2ccc(Br)cc2)[C@H]1CCCO | 64%

SMILES | inhibition
O=C(NCCc1nc2ccccc2[nH]1)c1ccc(Cl)c(Cl)c1 | 97.5%
Cc1cccc(NC(=O)C2CC(=O)n3c(nc4ccccc43)N2)c1 (stereo not given) | 8.95%
COc1ccccc1NC(=O)Cn1cc(C(=O)C(=O)N2CCOCC2)c2ccccc21 | -13.7%
O=C(C[C@H]1C(=O)N(Cc2ccccc2)C[C@@H]1c1ccc(Br)cc1)Nc1ccc(Br)cc1 | 94.4%
O=C(N/C(=C\c1cccnc1)c1nc2ccccc2[nH]1)c1cccc(Br)c1 | 71.7%
COc1cccc(NC(=O)CSc2nnc3c(n2)[nH]c2ccc(C)cc23)c1 | 94.2%
CCN(CC)C(=O)C(=O)c1cn(CC(=O)Nc2cccc(C(F)(F)F)c2)c2ccccc12 | 99.5%
O=C(NCc1nc2ccccc2[nH]1)C1=C[C@@H](c2ccc(Br)cc2)C[C@@H](OCc2ccc(CO)cc2)O1 | 97.6%
O=C(C(=O)N1CCOCC1)c1cn(CC(=O)N2CCCc3ccccc32)c2ccccc12 | -4.11%
CCCCn1c(CCNC(=O)c2ccc(F)cc2)nc2ccccc21 | 2.32%
Cc1[nH]c2ccc(Br)cc2c(=O)c1CN1CCCCCC1 | 86.6%
O=C(CC(=O)Nc1cccc(Cl)c1)NN=Cc1ccccc1 | 81.1%
CN1CC(=O)N2C(c3cccc([N+](=O)[O-])c3)c3[nH]c4ccccc4c3C[C@H]2C1=O (stereo not given in full) | 96.7%
CC(=O)N(CCc1ccccc1)C1CC(=O)N(c2ccc(Cl)cc2)C1=O (stereo not given) | -17.1%
O=C(NCCc1nc2ccccc2[nH]1)c1ccc(Cl)c([N+](=O)[O-])c1 | 99.6%
O=C(NCc1nc2ccccc2[nH]1)C1=C[C@H](c2csc3ccccc23)C[C@H](OCCCCO)O1 | 97.8%
O=C(NCCc1nc2ccccc2[nH]1)c1c(F)cccc1F | 1.38%
